# Data reported in PubChem BioAssay (NCI).
# This is part of a sample that, as a whole, favours compounds with a hit. Of some 79,000 tested, about 15% had one in any assay. Unmarked numbers belong to inactive results. Calls of active or inactive are those of the source. No stated cut-off is given here; in the data, active means growth inhibition above about 70%; inactive means the rest.
# Assay: NCI Yeast Anticancer Drug Screen. Data for the mec2-1 strain (AID 157)
# Conditions: S. cerevisiae mec2-1 strain, hits give high values
# Procedure: Growth inhibition of yeast strains with defined genetic alterations is measured as a screen for potential anti-cancer activity. Selected strains with alterations in DNA damage repair or cell cycle control were exposed to compounds and growth inhibition was measured relative to vehicle treated controls. The strain used in this assay is mec2-1
# [1] = at 5.0 µM (retest, dose inferred, filed as 0.5)
# [2] = at 50.0 µM (retest, dose inferred, filed as 5.0)
SMILES,growth inhibition (at 1.2 µM) [%],growth inhibition (at 3.7 µM) [%],growth inhibition [1] [%],growth inhibition (at 11.0 µM),growth inhibition (at 33.0 µM),growth inhibition [2],growth inhibition (at 50.0 µM),growth inhibition (at 100.0 µM)
O=C1c2ccccc2C(=O)c2cc(S(=O)(=O)Nc3ccccc3)ccc21,-1,5,33,12%,21%,61%,91.4% (active),19%
COc1ccc(N=N/C(=N\NC(=O)c2cc(Br)ccc2O)c2ccc(N(CCC#N)CCC#N)cc2OC)cc1,-4,-6,22,-8%,13%,24%,43.4%,31%
O=C(/C=C/c1cccc(Br)c1)c1ccc(Cl)cc1,-65,-68,32,-51%,-18%,47%,73% (active),53%
O=C1c2cccc3cc([N+](=O)[O-])cc(c23)C(=O)N1CCN1CCCC1,5,5,11,-3%,-4%,30%,28.1%,38%
COc1ccc(N=Nc2ccc3oc(=O)c(C(=O)Nc4ccccc4)cc3c2)cc1,-18,12,-12,82% (active),97% (active),97% (active),91.3% (active),95% (active)
